This is part of a sample that, as a whole, favours compounds with a hit. Of some 83,000 tested, about 20% had one in any assay.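 Cell lines were cultured in 96-well plates, exposed to a single compound concentration, and assessed for percent growth 48 hours later.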 Activity calls are given as the source filed them. Rule for the calls: active = growth percent below 10; inactive = the rest.
These compounds were tested on HCT-116 colon (assay: NCI-60 one-dose screen, 48 h (100 = growth as untreated, 0 = no growth, -100 = all killed)). Settings: 10 µM unless noted.
For CC(C)(C)c1cc(C=O)cc(C(C)(C)C)c1O, the growth was 92.9% (inactive). With COc1ccc(OC)c(CCn2cncc2-c2c[nH]c3ccccc23)c1 the growth was 77.7% (inactive). In the case of COCCCN1CC(O)=C(c2nc(-c3ccc(C)cc3)cs2)C1=N, the growth is reported as 90.3% (inactive). With O=C(CCN1CCCC1)Nc1ccc2c(Nc3ccc(Br)cc3)c3ccccc3nc2c1 the growth was -57.6% (active). In the case of O=C(Cn1c[n+](CC(=O)c2ccc(-c3ccccc3)cc2)c2ccccc21)Nc1cccc2cccnc12, the growth is reported as 11.9% (inactive). For CCN1Cc2nc3sc(C)c(C)c3c(=O)n2C=C1C, the growth was -24.9% (active). With Cc1ccc(-n2c3c(c(-c4ccccc4)c2-c2ccccc2)C2=NCCN2C=N3)cc1 the growth was 76.5% (inactive). With CCCCC[n+]1ccc(SCC(=O)N(C)c2ccc(Oc3ccccc3)cc2)c2ccccc21 the growth was 92.8% (inactive). For COc1cc(OC)cc(C(=O)C[n+]2cccc3cc[nH]c32)c1, the growth was 97.6% (inactive). With CCOC(=O)[C@@H]1CCCN(S(=O)(=O)c2ccc(S(=O)(=O)N(CC)CC)c(F)c2)C1 the growth was 42% (inactive). For Cn1ccc2c1CC1CN(Cc3ccco3)C(=O)C1C2C(=O)O (stereo unspecified), the growth was 104% (inactive). In the case of O=C(NO)c1ccc(-n2nc(-c3ccccc3)c3ccccc32)cc1, the growth is reported as 7.64% (active). In the case of COc1ccc(CC(C)=C(c2ccc(OCCN3CCCCCC3)cc2)c2ccc(OCCN3CCCCCC3)cc2)cc1, the growth is reported as -55.1% (active). Nc1n[nH]c2cccc(C#Cc3cccc(C(=O)Nc4cccc(C(F)(F)F)c4)c3)c12 was tested, and the growth was 27.5% (inactive). With Cc1ccc(C(=O)/C(=C/c2ccc([N+](=O)[O-])cc2)SCc2ccc(Cl)cc2)cc1 the growth was -59.9% (active). With O=C(O)c1ccc2c(c1)C(=O)N(Cc1ccccc1)C2=O the growth was 96.8% (inactive). With O=C1Nc2cc(-c3cccc(O)c3)ccc2/C1=C/c1ccc[nH]1 the growth was 11.6% (inactive). With O=Cc1ccc(-c2cn3ccnc3c(-c3ccc4ncn(Cc5ccccc5)c4c3)n2)cc1 the growth was 7.44% (active). CCc1ccc(CNc2ccc(N3CCOCC3)c(C(=O)O)c2)cc1 was tested, and the growth was 86.1% (inactive). O=C(CCN1CCCC1)c1ccc([N+](=O)[O-])cc1 was tested, and the growth was 105% (inactive). With CNCCOc1nc2c3cnccc3cc(-c3cc(OC)c(OC)c(OC)c3)c2c2ccncc12 the growth was -89.9% (active). For Nc1c(S(=O)(=O)O)cc2c3c(cccc13)C(=O)OC2=O, the growth was 98.6% (inactive). With Oc1ccc(C(c2ccc(O)cc2)c2ccc(Br)cn2)cc1 the growth was 19.4% (inactive). For CCCCOc1ccc(/C=N/Nc2cc(C)nc3ccc(Br)cc23)cc1, the growth was -69.6% (active). In the case of CC1(C)NCCC[C@]2(C)[C@H]3CC(=O)[C@H]4[C@@H]5C[C@](C)(CO)CC[C@]5(C)CC[C@@]4(C)[C@]3(C)CC[C@@H]12, the growth is reported as 84.1% (inactive). For N#Cc1cc(-c2nc3ccccc3s2)c(=O)n(NS(=O)(=O)c2ccccc2)c1N, the growth was 109% (inactive). With O=S(=O)(NCCNc1nccc(-c2c(-c3cccc(O)c3)nc3occn23)n1)c1cccc(F)c1 the growth was 70.4% (inactive). In the case of c1ccc2c(-c3c[nH]c4ccccc34)c3c(cc2c1)[nH]c1ccccc13, the growth is reported as 46.9% (inactive). O=C(/C=C(/C=C/c1csc2ccccc12)OB(F)F)/C=C/c1csc2ccccc12 was tested, and the growth was -57.7% (active). In the case of Cc1ccc(-c2csc(NC(=O)CSc3nc(-c4ccccc4)cc(=O)[nH]3)n2)cc1, the growth is reported as 98.5% (inactive). In the case of CCCC/C=N/NC(=S)NCc1ccccc1, the growth is reported as 90.9% (inactive). For COc1ccc2nc(-c3ccc(-c4noc(-c5cc(OC)c(OC)c(OC)c5)n4)cc3)[nH]c2c1, the growth was 33% (inactive). For Fc1ccc(-c2cn3c(nc4ccccc43)c(-c3ccccc3)n2)cc1, the growth was 89.1% (inactive). With CCNC(=O)Oc1ccc(/C(=C(\C)c2ccccc2)c2ccc(OCCN3CCCCC3)cc2)cc1 the growth was 40.5% (inactive). In the case of CCCCOc1ccc(/C(C)=N/Nc2cc(C)nc3ccc(Br)cc23)cc1, the growth is reported as 27.7% (inactive). In the case of N#Cc1cccc(-c2ccc3c(c2)NC(=O)/C3=C\c2ccc[nH]2)c1, the growth is reported as 73% (inactive). In the case of O=C(NNc1nc2c(F)cccc2n2cccc12)c1cnccn1, the growth is reported as 12.4% (inactive). For CN(C)CCC(=O)c1ccc([N+](=O)[O-])cc1, the growth was 103% (inactive).

Each compound was assayed on HCC-2998 colon in the same assay as above. Settings: 10 µM unless noted.
For CC(C)(C)c1cc(C=O)cc(C(C)(C)C)c1O, the growth was 93.6% (inactive). For COc1ccc(OC)c(CCn2cncc2-c2c[nH]c3ccccc23)c1, the growth was 91.8% (inactive). In the case of COCCCN1CC(O)=C(c2nc(-c3ccc(C)cc3)cs2)C1=N, the growth is reported as 112% (inactive). For O=C(CCN1CCCC1)Nc1ccc2c(Nc3ccc(Br)cc3)c3ccccc3nc2c1, the growth was -73.4% (active). O=C(Cn1c[n+](CC(=O)c2ccc(-c3ccccc3)cc2)c2ccccc21)Nc1cccc2cccnc12 was tested, and the growth was 6.56% (active). With CCN1Cc2nc3sc(C)c(C)c3c(=O)n2C=C1C the growth was 81.2% (inactive). For Cc1ccc(-n2c3c(c(-c4ccccc4)c2-c2ccccc2)C2=NCCN2C=N3)cc1, the growth was 108% (inactive). With CCCCC[n+]1ccc(SCC(=O)N(C)c2ccc(Oc3ccccc3)cc2)c2ccccc21 the growth was 100% (inactive). For COc1cc(OC)cc(C(=O)C[n+]2cccc3cc[nH]c32)c1, the growth was 107% (inactive). With CCOC(=O)[C@@H]1CCCN(S(=O)(=O)c2ccc(S(=O)(=O)N(CC)CC)c(F)c2)C1 the growth was 92.5% (inactive). With Cn1ccc2c1CC1CN(Cc3ccco3)C(=O)C1C2C(=O)O (stereo unspecified) the growth was 104% (inactive). O=C(NO)c1ccc(-n2nc(-c3ccccc3)c3ccccc32)cc1 was tested, and the growth was 44.1% (inactive). In the case of COc1ccc(CC(C)=C(c2ccc(OCCN3CCCCCC3)cc2)c2ccc(OCCN3CCCCCC3)cc2)cc1, the growth is reported as -91.8% (active). Nc1n[nH]c2cccc(C#Cc3cccc(C(=O)Nc4cccc(C(F)(F)F)c4)c3)c12 was tested, and the growth was 62% (inactive). For Cc1ccc(C(=O)/C(=C/c2ccc([N+](=O)[O-])cc2)SCc2ccc(Cl)cc2)cc1, the growth was 78.6% (inactive). In the case of O=C(O)c1ccc2c(c1)C(=O)N(Cc1ccccc1)C2=O, the growth is reported as 99.2% (inactive). In the case of O=C1Nc2cc(-c3cccc(O)c3)ccc2/C1=C/c1ccc[nH]1, the growth is reported as 14.8% (inactive). With O=Cc1ccc(-c2cn3ccnc3c(-c3ccc4ncn(Cc5ccccc5)c4c3)n2)cc1 the growth was 105% (inactive). CCc1ccc(CNc2ccc(N3CCOCC3)c(C(=O)O)c2)cc1 was tested, and the growth was 104% (inactive). O=C(CCN1CCCC1)c1ccc([N+](=O)[O-])cc1 was tested, and the growth was 94.8% (inactive). In the case of CNCCOc1nc2c3cnccc3cc(-c3cc(OC)c(OC)c(OC)c3)c2c2ccncc12, the growth is reported as -77% (active). Nc1c(S(=O)(=O)O)cc2c3c(cccc13)C(=O)OC2=O was tested, and the growth was 102% (inactive). With Oc1ccc(C(c2ccc(O)cc2)c2ccc(Br)cn2)cc1 the growth was 3.49% (active). For CCCCOc1ccc(/C=N/Nc2cc(C)nc3ccc(Br)cc23)cc1, the growth was -53.9% (active). For CC1(C)NCCC[C@]2(C)[C@H]3CC(=O)[C@H]4[C@@H]5C[C@](C)(CO)CC[C@]5(C)CC[C@@]4(C)[C@]3(C)CC[C@@H]12, the growth was 100% (inactive). With N#Cc1cc(-c2nc3ccccc3s2)c(=O)n(NS(=O)(=O)c2ccccc2)c1N the growth was 116% (inactive). For O=S(=O)(NCCNc1nccc(-c2c(-c3cccc(O)c3)nc3occn23)n1)c1cccc(F)c1, the growth was 129% (inactive). c1ccc2c(-c3c[nH]c4ccccc34)c3c(cc2c1)[nH]c1ccccc13 was tested, and the growth was 82.8% (inactive). With O=C(/C=C(/C=C/c1csc2ccccc12)OB(F)F)/C=C/c1csc2ccccc12 the growth was 92% (inactive). Cc1ccc(-c2csc(NC(=O)CSc3nc(-c4ccccc4)cc(=O)[nH]3)n2)cc1 was tested, and the growth was 106% (inactive). For CCCC/C=N/NC(=S)NCc1ccccc1, the growth was 109% (inactive). For COc1ccc2nc(-c3ccc(-c4noc(-c5cc(OC)c(OC)c(OC)c5)n4)cc3)[nH]c2c1, the growth was 111% (inactive). For Fc1ccc(-c2cn3c(nc4ccccc43)c(-c3ccccc3)n2)cc1, the growth was 98.9% (inactive). For CCNC(=O)Oc1ccc(/C(=C(\C)c2ccccc2)c2ccc(OCCN3CCCCC3)cc2)cc1, the growth was 84.9% (inactive). For CCCCOc1ccc(/C(C)=N/Nc2cc(C)nc3ccc(Br)cc23)cc1, the growth was 45.8% (inactive). N#Cc1cccc(-c2ccc3c(c2)NC(=O)/C3=C\c2ccc[nH]2)c1 was tested, and the growth was 36% (inactive). In the case of O=C(NNc1nc2c(F)cccc2n2cccc12)c1cnccn1, the growth is reported as 52.9% (inactive). In the case of CN(C)CCC(=O)c1ccc([N+](=O)[O-])cc1, the growth is reported as 106% (inactive).

From PubChem BioAssay (NCI)
